# High-throughput results: PubChem BioAssay, National Center for Advancing Translational Sciences (NCATS)
# Only some compounds are listed: those with a hit (about 11% of all), similar ones and a draw of the others.
# G9a block = blocks human histone lysine methyltransferase G9a; actives 8.8% (n = 350,000); Potency, µM (titrated, usually from 102 µM), without a hit: at the highest dose activity, negative = inhibition, actives largely listed as inhibitors; Q96KQ7; G9a H3K9 monomethylation, AlphaScreen, 2 h; note: % is set by controls: 0 for no effect and ±100 for the full control effect; nearly all actives have a fitted effect of over 75% in size
# Target sequence (Q96KQ7 913-1193 limits assumed): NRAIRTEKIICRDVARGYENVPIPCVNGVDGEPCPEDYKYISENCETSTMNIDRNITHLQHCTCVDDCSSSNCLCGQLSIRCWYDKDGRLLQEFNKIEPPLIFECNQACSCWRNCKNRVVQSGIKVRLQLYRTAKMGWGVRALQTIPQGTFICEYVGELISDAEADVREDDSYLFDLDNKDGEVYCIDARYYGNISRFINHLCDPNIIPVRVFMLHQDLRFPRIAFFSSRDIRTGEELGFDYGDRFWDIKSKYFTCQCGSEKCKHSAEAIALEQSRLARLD
#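 Using a bead-based AlphaScreen, monomethylated H3K9 product from 2 h room-temperature reactions (G9a 20 nM, peptide 500 nM, SAM 20 uM) was detected with 0.5 ug/mL rabbit anti-H3K9me1 antibody.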
# L3MBTL1 inh = L3MBTL1 (human) inhibition; Q9Y468; AlphaScreen L3MBTL1–H3K9me1 peptide binding; Potency, µM (titrated, usually from 57.1 µM), without a hit: top-dose activity, negative = inhibition, actives largely listed as inhibitors; actives 0.66% (n = 230,000); AID 485360; note: % is set by controls: 0 for no effect and ±100 for the full control effect; nearly all actives have a fitted effect of over 60% in size
#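 First, the protein-peptide complex forms for 30 min at room temperature (L3MBTL1 50 nM, biotinylated H3K9me1 peptide 75 nM). Next, compounds are pin-transferred and incubated 30 min. Finally, AlphaScreen beads are added and read after 30 min.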
# JMJD2A Tudor inh = blocks the human JMJD2A Tudor domain; actives 4.4% (n = 390,000); AlphaScreen JMJD2A-Tudor / H3K4me3 peptide binding; Potency, µM (doses to about 114 µM), inactives show at the top dose activity change, negative = inhibition, actives largely listed as inhibitors; note: % is set by controls: 0 for no effect and ±100 for the full control effect; nearly all actives have a fitted effect of over 50% in size
# HP1b chromo inh = inhibitors of HP1-beta chromodomain binding to methylated histone tails | P83916 | AlphaScreen HP1-beta / biotin-H3K9me3 peptide binding | Potency, µM (titrated, usually from 114 µM), inactives show at the top dose activity change, negative = inhibition, hits mostly inhibitors | actives 0.56% (n = 390,000) | AID 540317; note: nearly all actives have a fitted effect of over 70% in size
# Target sequence (P83916 whole entry, looked up): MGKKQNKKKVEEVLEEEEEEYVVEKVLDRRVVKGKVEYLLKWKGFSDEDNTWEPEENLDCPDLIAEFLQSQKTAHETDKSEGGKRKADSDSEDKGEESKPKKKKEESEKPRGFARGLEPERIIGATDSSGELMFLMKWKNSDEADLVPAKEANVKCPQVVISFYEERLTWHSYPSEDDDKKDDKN
#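 HP1-beta protein (50 nM final) preincubated 30 min at room temperature with biotinylated H3(1-18)K9me3 peptide (50 nM) in PBS pH 7.4, 0.01% Tween-20, then compound added for 30 min. AlphaScreen streptavidin donor/nickel chelate acceptor beads (10 ug/mL final), 30 min dark, luminescence read.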
# BAZ2B inh = blocks human BAZ2B; Q9UIF8; AlphaScreen BAZ2B-H3K14Ac peptide displacement; actives 4.4% (n = 360,000); Potency, µM (titrated, usually from 114 µM), for the others: at the highest dose activity change, negative = inhibition, most hits filed as inhibitors; note: % is set by controls: 0 for no effect and ±100 for the full control effect; nearly all actives have a fitted effect of over 60% in size
#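 In this displacement format the biotinylated H3(5-23) peptide acetylated at Lys14 serves as ligand at 50 nM, with BAZ2B at 50 nM in PBS pH 7.4 containing 0.01% Tween-20. Donor and acceptor beads are 10 ug/mL final.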
# Active calls of the source: *; u = inconclusive; x = not tested or not shown; ! = a repeat was not active; [ ] = another dose, or the depositor's remark. Calls come from the whole dose curve; as a rule, active = well fitted inhibition curve with a large enough effect; inconclusive = small, poorly fitted or top-dose-only effect; inactive = no such curve, though single readings can be large or run the other way. Potency is the fitted concentration of half-maximal effect.
SMILES,G9a block,L3MBTL1 inh,JMJD2A Tudor inh,HP1b chromo inh,BAZ2B inh
CCCOc1cccc(C(=O)N(Cc2ccc(C)o2)C2CCS(=O)(=O)C2)c1 (centres undefined),-12%[59 µM],x,-31%,5%,-16%
CC(=O)N1N=C(c2ccc3ccccc3c2)OC1(C)C,13%[59 µM],1%,17%,72%,10%
CCN(CC)S(=O)(=O)c1cccc(C(=O)NCC2CCCCC2)c1,-9%,x,28µM*,8%,2%
O=C(c1c[nH]c(C(=O)C(Cl)(Cl)Cl)c1)c1c(F)cccc1F,-41%,x,22µM*,3%,-23%
CCc1ccc(C2C(C(=O)Nc3ccccc3C)=C(C)Nc3nc(SCc4cccc(OC)c4)nn32)cc1 (centres undefined),1%[59 µM],x,-26%,36%,0%
CCCC[n+]1c2ccccc2cc2ccccc21,1.3µM*,x,40µM*,24%,56µM*
Cc1nnsc1C(=O)NNc1ccc(C(C)(C)C)cc1,1.8µM*,0%,-21%,11%,-15%
Cc1cccn2c(=O)c(C(=O)NCCc3ccc(S(N)(=O)=O)cc3)c(O)nc12,u,x,-8%,9%,1%
CC1CN(S(=O)(=O)c2cccc(C(=O)Nc3ccc(S(=O)(=O)NC4=NCCCCC4)cc3)c2)CC(C)O1 (centres undefined),18µM*,9%,-18%,12%,0%
c1ccc(COc2ccc(OCCCN3CCCCC3)cc2)cc1,13µM*,x,40µM*,u,u
C=C1CCN(C(Cc2ccccc2)C(=O)NCc2ccc(Cl)c(Cl)c2)S(=O)(=O)c2ccccc21 (centres undefined),x,x,-9%,30%,x
CN(C)S(=O)(=O)N1CCC(n2c(C(F)(F)F)nc3cccnc32)CC1,1%[59 µM],x,9%,30%,1%
CCOC(=O)N1CCN(C(=O)CCCCCn2c(=S)[nH]c3ccsc3c2=O)CC1,18µM*,x,79µM*,34%,-13%
C=CCN1CCc2nc(N)sc2CC1,16µM*,1%,-14%,18%,-3%
CC1(C)CC(=O)C2=C(C1)NC(Nc1nc3ccccc3o1)=NC2c1cccc(O)c1 (centres undefined),x,x,-28%[57.1 µM],17%[57 µM],x
COc1ccc(Nc2cc(C(=O)NCCCN3CCOCC3)c3ccccc3n2)c(OC)c1,17%[12.7 µM],x,u,27%,-29%
O=C(NCC1(c2ccccc2)CCCC1)C(=O)Nc1cccc(Br)c1,-2%[59 µM],x,12%,45%,4%
C=CCc1cccc(OC)c1OCCOCCn1ccnc1,u,-13%,5µM*,u,35µM*
Cc1oc(-c2cccs2)nc1CN1CCC(CO)(CCOc2ccccc2)CC1,0%,2%,-32%,6%,-35%
Cc1oc(-c2cccc(Cl)c2)nc1CS(=O)(=O)CC(=O)NC1CC1,50µM*,x,-15%,88%,-25%
CCOC(=O)N/N=C/c1ccc(N(CC)CC)cc1O,u,-12%,-36%,-20%,u
O=C(COC(=O)c1cccc2c1C(=O)c1ccccc1C2=O)NC1CCCCC1,18µM*,-13%,40µM*,u,40µM*
COC(=O)c1nn(-c2cccc(C)c2)c2nnc(Cc3ccc(C)cc3)c(=O)n12,5%[59 µM],3%,3%,3%,-5%
CCCCNC(=O)C(CC)Sc1nc2ccccc2c(=O)n1Cc1ccco1 (centres undefined),0%[59 µM],x,-17%,41%,1%
CCOCCCn1c(SCC(=O)Nc2ccccc2CC)nc2ccccc2c1=O,12%[59 µM],x,-5%,25%,-2%
SMILES,G9a block,L3MBTL1 inh,JMJD2A Tudor inh,HP1b chromo inh,BAZ2B inh
COc1cc(/C=N\NC(=O)c2ccc(-c3ccccc3)cc2)ccc1OCC(N)=O,0%,x,89µM*,11%,-2%
C=CCN(c1ccccc1)S(=O)(=O)c1cccc(C(=O)NNC(=O)c2ccccc2O)c1,31%,-1%,89µM*,4%,-10%
Cc1ccc(-c2nc(C#N)c(N3CCCCC3)o2)cc1,20µM*,-25%,-21%,-13%,u
COc1ccc(C(=O)Nc2nnc(S(=O)(=O)N3CCC(C)CC3)s2)cc1OC,13µM*!,x,u,26%,u
O=C(Nc1ccc(S(=O)(=O)Nc2cnc3ccccc3n2)cc1)c1cc(F)c(F)cc1Cl,0%,x,79µM*,5%,-20%
COC(=O)c1ccc(Oc2cc(C)nc(SC)n2)cc1,11%[59 µM],5%,28µM*,u,4%
CN(C)c1ncc2nc(-c3cccs3)c(=O)n(C)c2n1,11%[0.501 µM],x,x,x,x
COc1ccccc1CNC(=O)CSc1ncc(S(=O)(=O)c2ccc(C)c(Cl)c2)c(=O)[nH]1,-16%[59 µM],x,-12%,27%[57 µM],2%
CCN(CC)S(=O)(=O)c1cc(C(=O)OCC(=O)NC(=O)c2cccn2C)ccc1C,u,-8%,-12%,1%,4%
CCN1CCN(C(=O)c2ccc3c(c2)S(=O)(=O)c2ccccc2C3=O)CC1,50µM*,x,6%,38%,-31%
Cc1nc2c(C(=O)NCc3ccc(F)cc3)c[nH]n2c(=O)c1Cl,50µM*,3%,-17%,14%,3%
CC(C)[C@H](NC(=O)OC(C)(C)C)C(=O)N/N=C/c1cccc2nccnc12,4.5µM*,x,-8%,18%,-39%
Cc1nc(Nc2cnc(/C=C/c3cc(C(=O)Nc4cccc(C(F)(F)F)c4)ccc3C)cn2)cc(N2CCNCC2)n1,32µM*,-3%,u,u,-38%
Cc1cc(O)c(Sc2ncn[nH]2)cc1NS(=O)(=O)c1ccc(Cl)cc1,3%[12.7 µM],-8%,-17%,27%,-20%
COC(=O)c1c(NC(=O)CCS(=O)(=O)c2ccccc2)sc2c1CCN(C)C2,u,x,-14%,27%,-17%
COc1cc(/C=N/NC(=O)c2ccccc2O)ccc1OCC(=O)Nc1ccccc1,-5%[59 µM],5%,-24%,58%,79µM*
CC(Sc1nnc(-c2ccco2)n1N)C(=O)NCC1CCCO1 (centres undefined),11%[12.7 µM],-2%,-3%,40%,-7%
CCOc1ccc(C2C3=C(CC(C)(C)CC3=O)N(CC(=O)O)C3=C2C(=O)CC(C)(C)C3)cc1OCC,50µM*,-13%,-15%,42%,2%
CN(Cc1ccccc1)c1ncnc2c1nnn2C,10%[59 µM],x,0%,15%,-1%
CC1(C)CC(=O)C(C(C2=C(O)CC(C)(C)CC2=O)c2ccc(Br)s2)C(=O)C1 (centres undefined),u,2%,-14%,15%,-7%
CCc1ccccc1-n1c(N)c(C(=O)OC)c2nc3ccccc3nc21,-2%[59 µM],x,15%,34%,-6%
COc1ccc(N2CCN(CC(O)COc3ccc(C)c(C)c3)CC2)cc1 (centres undefined),32µM*,x,56µM*,u,45µM*
CCCN(CCC)CCNc1c(NC2CCN(C(=O)OCC)CC2)c(=O)c1=O,-15%,x,-6%,87%,8%
COCCCN=Cc1c(C)[nH]n(-c2ccc(Br)cc2Br)c1=O,50µM*,x,-16%,-5%,x
O=C(N/N=C/c1ccc(F)cc1)c1cc(-c2ccco2)nc2ccccc12,u,3.5µM*,u,22µM*,2.8µM*
